This note sets out measurements from PubChem BioAssay (EPA / NIEHS).

The target in this experiment is Type-1 angiotensin II receptor (Homo sapiens) (UniProt P30556). Put plainly: NVS_GPCR_hAT1: NovaScreen (NVS) G Protein-Coupled Receptor Assay for human Angiotensin II receptor type 1 (AT1) (AID 2283263). A digest of the protocol:
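Membranes from KAN-TS cells; radioligand competitive displacement, 3 h, filtration and scintillation counting. Single-point duplicate screen at 25 uM, then concentration-response up to 50 uM for hits; loss of signal fitted versus DMSO.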

Results filed as inconclusive are left out. Activity calls are given as the source filed them. How the source made its calls: active means hit-call score of the fitted dose curve at least 0.9, where 1 is the maximum; inconclusive means response in the unintended direction; inactive means score below 0.9.

Chain of Type-1 angiotensin II receptor (Homo sapiens) (P30556 whole entry, looked up): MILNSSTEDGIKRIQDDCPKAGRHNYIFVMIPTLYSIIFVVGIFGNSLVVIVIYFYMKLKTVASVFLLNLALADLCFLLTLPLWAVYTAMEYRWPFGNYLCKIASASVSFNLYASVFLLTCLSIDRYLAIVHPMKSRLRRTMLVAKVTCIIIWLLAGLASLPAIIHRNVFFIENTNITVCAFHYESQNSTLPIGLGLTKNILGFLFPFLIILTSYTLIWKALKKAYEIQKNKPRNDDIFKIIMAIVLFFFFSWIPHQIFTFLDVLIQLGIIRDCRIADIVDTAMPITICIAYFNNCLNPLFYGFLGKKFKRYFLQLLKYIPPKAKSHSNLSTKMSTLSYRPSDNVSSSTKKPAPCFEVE

Consider `Oc1ccc(C(c2ccc(O)cc2)(C(F)(F)F)C(F)(F)F)cc1`, for which the outcome was inactive.
